From PubChem
USP8 block: inhibitors of human USP8 deubiquitinase | P40818 | purified USP8, Ub-rhodamine cleavage fluorescence, 30 min | inhibition, % at 20 µM | 47,000 tested, 4.2% active | AID 1645853
USP17 inh: inhibitors of human USP17 deubiquitinase; inhibition, % at 50 µM; AID 1645855; 47,000 tested, 6.5% active; purified USP17, Ub-rhodamine cleavage fluorescence, 3 h; A8MUK1
USP30 inh: human USP30 deubiquitinase inhibition; Q70CQ3; purified USP30, Ub-rhodamine cleavage fluorescence; inhibition, % at 25 µM; 47,000 tested, 5.3% active; AID 1645860
Target sequence (Q70CQ3 whole entry, looked up): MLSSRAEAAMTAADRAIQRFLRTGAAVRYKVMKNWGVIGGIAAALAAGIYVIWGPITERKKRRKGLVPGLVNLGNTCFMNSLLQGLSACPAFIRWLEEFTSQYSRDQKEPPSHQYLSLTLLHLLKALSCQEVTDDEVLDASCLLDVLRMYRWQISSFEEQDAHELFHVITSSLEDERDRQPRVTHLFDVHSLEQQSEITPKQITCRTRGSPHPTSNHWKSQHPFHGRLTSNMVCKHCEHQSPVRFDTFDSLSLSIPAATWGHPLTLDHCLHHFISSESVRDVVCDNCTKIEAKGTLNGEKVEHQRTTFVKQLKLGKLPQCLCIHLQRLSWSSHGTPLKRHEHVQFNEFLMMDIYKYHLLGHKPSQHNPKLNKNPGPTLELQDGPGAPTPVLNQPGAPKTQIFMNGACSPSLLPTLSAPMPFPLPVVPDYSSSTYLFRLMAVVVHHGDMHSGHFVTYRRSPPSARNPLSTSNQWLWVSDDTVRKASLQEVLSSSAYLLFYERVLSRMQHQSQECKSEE
USP10 block: inhibitors of human USP10 deubiquitinase | 47,000 tested, 1.1% active | Q14694 | inhibition, % at 20 µM | purified USP10, Ub-rhodamine fluorescence, 60 min
USP28 block: blocks human USP28 ubiquitin-rhodamine cleavage | 47,000 tested, 3% active | Q96RU2 | purified USP28, Ub-rhodamine cleavage fluorescence, 30 min | inhibition, % at 25 µM | AID 1645857
Of the large screens only hits and unclear results are named; the others gave an inactive call. Compounds with a hit are over-represented: about 13% of the library has one in this group of screens. No stated cut-off is given here; in the data, active means inhibition above about 30%; inactive means the rest.

Cc1ccccc1NC(=O)C1CCN(S(=O)(=O)c2ccc3c(c2)OCCCO3)CC1	USP17 inh 69, USP30 inh 74
COc1ccc(NC(=O)CCc2c(C)c3c(C)nn(-c4ccccc4)c3n(C)c2=O)cc1OC	none
CCOc1ccc(-c2nc(CN3C(=O)NC4(CCCC4)C3=O)cs2)cc1	none
COc1ccc(-c2cc(C(=O)OCC(=O)Nc3cc(C)on3)c3ccccc3n2)cc1OC	USP17 inh 30
O=C(NCc1ccccc1)c1cc(S(=O)(=O)N2CCCCC2)ccc1N1CCOCC1	none
O=C1CCCC[C@@H]2[C@@H](N1)[C@H](c1ccccc1)CN2C(=O)c1cn2cccnc2n1	none
COc1cccc(C2C3=C(CC(c4ccc(Cl)cc4)CC3=O)Nc3ccccc3N2C(=O)CCC(=O)O)c1 (stereo not drawn)	none
CCn1ncc(-c2ccnc3cc(C(=O)N4CCN(Cc5ccc(F)cc5)CC4)nn23)c1C	USP8 block 59.8
CC(=O)c1cccc(S(=O)(=O)N2CCC(C(=O)Oc3ccc(-c4nnco4)cc3)CC2)c1	USP8 block 39.4
CCCCNC(=O)C1Sc2nnc(-c3ccccc3)n2NC1c1ccccc1 (stereo not drawn)	USP30 inh 50
Cc1c(C(=O)NC2CCCC2)nnn1-c1cccc2c1CCN(Cc1ccncc1)C2	none
Cc1ccc(NC(=O)c2nnc(C3CCCN3C(=O)C3CCC3)s2)cc1 (stereo not drawn)	USP30 inh 33.2
COc1nc2c(c(-c3ccco3)c1C#N)Cc1cc(NC(C)=O)ccc1-2	USP8 block 66, USP17 inh 39
O=C(COc1cccc(F)c1)N1CCCC(c2[nH]nc3nccnc23)C1 (stereo not drawn)	none
CCCCCCCC1OC(=O)Cc2cc(O)c(O)c(O)c21 (stereo not drawn)	USP8 block 76.9, USP17 inh 95.6, USP30 inh 62.9, USP10 block 81.8, USP28 block 94.0
CCN1C(SCc2ccc(F)cc2)=NS(=O)(=O)c2ccccc21	USP28 block 62
CCN(CC)c1nc(F)c2c(c1F)S(=O)(=O)CCN2Cc1cccnc1	USP8 block 89.9, USP17 inh 57.8
Cc1nn(-c2ccccc2)c2c1C(c1cccnc1)c1c(ncn3nc(-c4cccc5ccccc45)nc13)O2 (stereo not drawn)	none
Cc1ccc(C(=O)N2CCN(C(=O)c3cc4ccccc4[nH]3)CC2)cc1	USP17 inh 37.3
CCc1ccccc1NC(=O)CN1C(=O)CSc2ncccc21	none
COc1cccc(NC(=O)Cn2c3ccccc3n3c(=O)cc(-c4ccccc4)nc23)c1	USP8 block 88, USP10 block 49 (no result: USP17 inh)
Cc1cccc(NC(=O)Nc2cccc(-c3nnc(-c4ccccc4)o3)c2)c1	none
COc1ccc(Sc2nc(-c3ccccn3)ncc2OC)cc1	USP30 inh 35
CS(=O)(=O)c1ccc(COc2ccc(-c3ncc(S(C)(=O)=O)c(-c4cccc(C(F)(F)F)c4)n3)cc2)cc1	none
COc1ccc(CCNC(=O)c2cnn(-c3ccc(F)cc3)c2C2CCNCC2)c(OC)c1	none
COc1ccc(CNC(=O)c2cc(-c3ccccn3)n[nH]2)cc1	none
O=S(=O)(c1cccc(F)c1)N1CCN(c2nnnn2-c2ccccc2)CC1	USP17 inh 30.5
COc1cc2[nH]c3c(N4CCCC4)ncnc3c2cc1OC	none
COc1ccc(OC)c(NC(=O)CN2CCC3(CC2)Nc2ccccc2C2=NCCN23)c1	none
O=C(Nc1ccc(Cl)c(Cl)c1)c1cccc(N2CCCCS2(=O)=O)c1	USP28 block 34
O=C(NCCc1ccccc1F)c1cn2cc(Cl)ccc2n1	USP30 inh 61.4
O=C(NCc1nc(-c2ccc3c(c2)[nH]c(=O)n3C2CCCC2)no1)c1ccccc1	USP8 block 49.5, USP17 inh 58.2
Cc1ccc(C(=O)C(C)OC(=O)c2ccc(Br)cn2)cc1 (stereo not drawn)	none
OCCCn1c(-c2ccccc2)cn2c(-c3ccccc3)c(-c3ccccc3)nc12	none
COc1ccc(-c2cn3c(-c4ccccc4)c(-c4ccccc4)nc3n2CCc2ccccc2)cc1	USP8 block 73
COc1ccccc1-c1nnc(SCCC(=O)O)n1Cc1ccccc1	none
CN(C)c1ccc(/C=N/NC(=O)c2ccc(Cl)cc2)cc1	USP8 block 51.0, USP17 inh 88.2
CC(C)(C)CC(=O)N1CCc2cc(-c3csc(NC(=O)Cn4nnc5ccccc54)n3)ccc21	none
O=C(O)c1c(CNCc2ccco2)c2ccccc2n1Cc1ccccc1F	none
CCCn1c(-c2ccc(OC)cc2)nc2ccccc21	none (no result: USP30 inh, USP28 block)
COc1cccc(OC)c1C(=O)Nc1cccc2nsnc12	none
